System: LEGO organoid PTCC (PTEN-/-; TP53-/-; CDKN2A-/-; CDKN2B-/-)
Experiment: bioluminescence (viable cell) signal fold change after vs before treatment, normalised to DMSO (ratio); higher = more tumour cell growth / less inhibition
Details: 10 µM; treatment time 6 days
Protocol: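 Luc2-labelled iPSC-derived glioblastoma-like organoids (LEGOs, genotypes PT = PTEN-/-;TP53-/-, PTCC = plus CDKN2A/B-/-, PTN = plus NF1-/-) were treated with 10 uM drug for 6 days (applied every other day) at 37 C. Bioluminescence imaging was done before treatment and 2 days after the last dose. BLI signals were normalised to the DMSO control on the same day and then to the pre-treatment signal (N=3).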

SMILES	bioluminescence
CCN(C)C(=O)Oc1cccc([C@H](C)N(C)C)c1 [Rivastigmine]	0.555
NCC(CC(=O)O)c1ccc(Cl)cc1 (configuration not stated) [Baclofen]	0.877
NCC1(CC(=O)O)CCCCC1 [Gabapentin]	1.26
CCOC(=O)c1cncn1[C@H](C)c1ccccc1 [Etomidate]	1.01
COc1ccc(C(CN(C)C)C2(O)CCCCC2)cc1.Cl (configuration not stated) [Venlafaxine hydrochloride]	0.737
Cc1cccc([C@H](C)c2cnc[nH]2)c1C.Cl [Dexmedetomidine HCl]	1.39
CCC1(c2ccc(N)cc2)CCC(=O)NC1=O (configuration not stated) [Aminoglutethimide]	1.11
CC(C)c1cccc(C(C)C)c1O [Propofol]	0.675
O=C(O)CCCc1ccc(N(CCCl)CCCl)cc1 [Chloroambucil]	1.06
Cl.Cn1c(CCCC(=O)O)nc2cc(N(CCCl)CCCl)ccc21 [Bendamustine hydrochloride]	0.752
CN[C@@H]1C[C@H]2O[C@@](C)([C@@H]1OC)n1c3ccccc3c3c4c(c5c6ccccc6n2c5c31)C(=O)NC4 [Staurosporine]	0
COc1cc2c(cc1OC)[C@@H]1CC(=O)[C@@H](CC(C)C)CN1CC2.COc1cc2c(cc1OC)[C@H]1CC(=O)[C@H](CC(C)C)CN1CC2 [Tetrabenazine]	1.1
CN(C)C(=O)Oc1ccc[n+](C)c1.[Br-] [Mestinon]	1.67
Cc1n[nH]cc1-c1cc2[nH]c([C@@H]3CC4CCN3CC4)nc(=O)c2s1 [Simurosertib]	1.46
CC(C)C[C@H]1C(=O)N2CCC[C@H]2[C@]2(O)O[C@](NC(=O)[C@@H]3C[C@@H]4c5cccc6[nH]cc(c56)C[C@H]4N(C)C3)(C(C)C)C(=O)N12.CC(C)[C@@]1(NC(=O)[C@@H]2C[C@@H]3c4cccc5[nH]cc(c45)C[C@H]3N(C)C2)O[C@@]2(O)[C@@H]3CCCN3C(=O)[C@H](Cc3ccccc3)N2C1=O.CC(C)[C@H]1C(=O)N2CCC[C@H]2[C@]2(O)O[C@](NC(=O)[C@@H]3C[C@@H]4c5cccc6[nH]cc(c56)C[C@H]4N(C)C3)(C(C)C)C(=O)N12.CCC(C)[C@H]1C(=O)N2CCC[C@H]2[C@]2(O)O[C@](NC(=O)[C@@H]3C[C@@H]4c5cccc6[nH]cc(c56)C[C@H]4N(C)C3)(C(C)C)C(=O)N12.CS(=O)(=O)O [Dihydroergotoxine mesylate]	1.82
CCN(C)C(=O)Oc1cccc([C@H](C)N(C)C)c1.O=C(O)[C@H](O)[C@@H](O)C(=O)O [Rivastigmine tartrate]	0.566
CC[C@@H](C(N)=O)N1CCCC1=O [Levetiracetam]	1.07

Source: the supplement of paper PMC10811239
